Values joined by “and” are separate entries in the source; they are usually repeats but may differ in a detail not shown here. Equal entries are not always repeated. Records with an inconclusive call do not appear. The source holds several records for some structures; these can differ, active in one and inactive in another. Active and inactive are the calls of the source. How the source made its calls, unless noted: active means hit-call score of the fitted dose curve at least 0.9, where 1 is the maximum; inactive means score below 0.9.
Tests used:
[1] = molecular target: Estrogen receptor (Homo sapiens) (UniProt P03372); test: CCTE_Deisenroth_AIME_384WELL_LUC_Shift: CCTE's 384-well Estrogen Receptor Transactivation Assay with AIME metabolic competence data shift (ERTA luciferase; difference in metabolism positive and negative), Deisenroth Lab (AID 2284041);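 further: shift is response with S9 minus without S9 so positive means metabolism raised ER signal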
Sequence of Estrogen receptor (Homo sapiens) (P03372 whole entry, looked up): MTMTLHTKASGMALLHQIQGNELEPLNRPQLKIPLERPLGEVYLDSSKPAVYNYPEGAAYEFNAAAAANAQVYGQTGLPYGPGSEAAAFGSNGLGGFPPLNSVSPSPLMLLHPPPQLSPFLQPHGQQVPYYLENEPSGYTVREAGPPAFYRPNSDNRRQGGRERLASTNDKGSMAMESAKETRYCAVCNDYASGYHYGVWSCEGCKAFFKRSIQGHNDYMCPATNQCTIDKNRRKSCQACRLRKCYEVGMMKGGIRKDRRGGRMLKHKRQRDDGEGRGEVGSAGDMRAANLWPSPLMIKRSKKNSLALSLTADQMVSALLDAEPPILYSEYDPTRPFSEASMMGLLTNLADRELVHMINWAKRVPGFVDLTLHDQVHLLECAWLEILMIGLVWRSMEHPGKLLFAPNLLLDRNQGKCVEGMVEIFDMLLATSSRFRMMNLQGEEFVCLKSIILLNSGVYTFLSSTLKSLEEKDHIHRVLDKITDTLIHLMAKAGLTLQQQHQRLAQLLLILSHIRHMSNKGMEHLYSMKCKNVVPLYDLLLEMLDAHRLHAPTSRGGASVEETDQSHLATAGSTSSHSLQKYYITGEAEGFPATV
Outline: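 Test chemicals (0.002–200 uM, 10-point) were pre-incubated 2 h with alginate microspheres containing phenobarbital/beta-naphthoflavone-induced male Sprague Dawley rat liver S9 or water, then medium was transferred to VM7Luc4E2 cells for 24 h luciferase readout; shift = S9-positive minus S9-negative normalized response.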

[2] = CCTE_Shafer_MEA_dev_active_electrodes_number: CCTE's Neural Network Formation Assay for Number of Active Electrodes, Shafer Lab (AID 2284040; active means hit-call score of the fitted dose curve at least 0.9, where 1 is the maximum;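 on AC50: potency for loss of active electrodes versus DMSO so lower counts are hits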)
Outline: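 Primary rat cortical neurons on 16-electrode MEA wells, exposed from day 0 through day 12 with compound renewed at DIV 5 and 9 feeds. Active electrodes (mean firing ≥5 spikes/min) counted at DIV 5, 7, 9, 12; trapezoidal AUC across days, loss-of-signal versus DMSO.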

[3] = CCTE_Shafer_MEA_dev_burst_rate: CCTE's Neural Network Formation Assay for Burst Rate, Shafer Lab (AID 2284042);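 on AC50: potency for loss of burst rate below DMSO control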
Outline: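 Cells plated, treated day 0; recorded DIV 5, 7, 9, 12; fed and re-treated DIV 5, 9. Endpoint: bursts per recording time, active-electrode well mean, trapezoidal AUC, fitted in decreasing direction against DMSO baseline.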

[4] = CCTE_Shafer_MEA_dev_bursting_electrodes_number: CCTE's Neural Network Formation Assay for Number of Bursting Electrodes, Shafer Lab (AID 2284043; active means hit-call score of the fitted dose curve at least 0.9, where 1 is the maximum;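 on AC50: potency is for loss of bursting electrodes relative to DMSO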)
Outline: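 Read-out is the per-well number of electrodes bursting at least once every 2 minutes, recorded on days 5, 7, 9 and 12 and collapsed by trapezoidal area under the curve. Cultures were primary rat cortical neurons on MEA plates, treated continuously from plating.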

[5] = CCTE_Shafer_MEA_dev_per_burst_interspike_interval: CCTE's Neural Network Formation Assay for Burst Interspike Interval, Shafer Lab (AID 2284044);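 further: mean spike spacing inside bursts as AUC over recordings on days 5 7 9 12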;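 on AC50: potency for a decrease of within-burst interspike interval below DMSO level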
Outline: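 Rat cortical primary cultures, 16 electrodes/well; compound from plating, renewed with full media change DIV 5 and 9. Spikes via adaptive detector; per-burst ISI well-mean over active bursting electrodes; AUC of DIV 5/7/9/12 recordings; loss-direction fit vs DMSO.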

[6] = CCTE_Shafer_MEA_dev_burst_duration_mean: CCTE's Neural Network Formation Assay for Mean Burst Duration, Shafer Lab (AID 2284045)
Outline: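 Read-out: average first-to-last-spike interval within single-electrode bursts, averaged over bursting electrodes per well, then summarised as area under the curve across days 5, 7, 9 and 12. Developing rat cortical networks were exposed from day 0.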

[7] = CCTE_Shafer_MEA_dev_interburst_interval_mean: CCTE's Neural Network Formation Assay for Mean Interburst Interval, Shafer Lab (AID 2284046);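 further: well-mean interburst interval of bursting electrodes as AUC over four recording days; curve fitted for decrease in interburst interval relative to DMSO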
Outline: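 Developing rat cortical networks on 48-well MEAs receive compound from the day of plating. Burst intervals from each active electrode are averaged per well, and AUC over the recording days is fitted in the negative direction against DMSO.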

[8] = CCTE_Shafer_MEA_dev_inter_network_spike_interval_mean: CCTE's Neural Network Formation Assay for Mean Inter-network Spike Interval, Shafer Lab (AID 2284047);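 on AC50: potency for a decrease in mean inter-network spike interval below DMSO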
Outline: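 Rat cortical cultures, 1.5 x 10^5 cells/well on 48-well MEA plates; continuous exposure days 0–12, medium and compound refreshed DIV 5, 9. Mean time between consecutive network-spike peaks; AUC across DIV 5/7/9/12; DMSO baseline, negative fitting direction.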

[9] = CCTE_Shafer_MEA_dev_network_spike_number: CCTE's Neural Network Formation Assay for Number of Network Spikes, Shafer Lab (AID 2284048);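 further: synchronized bursts across electrodes counted on days 5 7 9 12 and integrated as AUC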;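 on AC50: fit as a loss of signal meaning fewer network spikes than DMSO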
Outline: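 Developing networks of primary rat cortical neurons are treated over 12 days starting at plating, with media and compound fully replaced on DIV 5 and 9. Network spike counts from four recording days are integrated as trapezoidal AUC.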

[10] = CCTE_Shafer_MEA_dev_network_spike_peak: CCTE's Neural Network Formation Assay for Mean Number of Electrodes in Network Spike, Shafer Lab (AID 2284049);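 on AC50: fitted for loss of signal meaning fewer electrodes in network spikes than DMSO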
Outline: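 Rat cortical primary culture, 1.5 x 10^5 cells/well, 48-well MEA (16 electrodes/well). Dosing day 0 through DIV 12, full media/compound exchange DIV 5, 9. AxIS adaptive spike detection; AUC over days 5/7/9/12; loss-of-signal vs DMSO.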

[11] = CCTE_Shafer_MEA_dev_network_spike_duration_std: CCTE's Neural Network Formation Assay for Standard Deviation of Network Spike Duration, Shafer Lab (AID 2284052);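 further: area under curve of spike duration SD across recording days 5 to 12; hits are decreases in network spike duration SD versus DMSO vehicle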
Outline: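 Read-out is the trapezoidal area-under-the-curve across recordings made on days 5, 7, 9 and 12, fitted in the negative direction against DMSO baseline. Neurons were primary rat cortical cells treated from day 0, with treatment renewed at each feed.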

[12] = CCTE_Shafer_MEA_dev_per_network_spike_spike_number_mean: CCTE's Neural Network Formation Assay for Mean Number of Spikes in a Network Spike, Shafer Lab (AID 2284053);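 on AC50: fitted as decrease in spikes per network spike relative to DMSO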
Outline: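 Continuous twelve-day exposure of developing rat cortical networks grown over 16 microelectrodes per well; spontaneous firing is captured at four time points, and the per-network-spike spike number is integrated over development by trapezoidal AUC.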

[13] = CCTE_Shafer_MEA_dev_per_network_spike_spike_percent: CCTE's Neural Network Formation Assay for Percent of Spikes in a Network Spike, Shafer Lab (AID 2284054)
Outline: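 Rat primary cortical cultures, 1.5 x 10^5 cells/well on MEA. Continuous compound exposure d0–12, medium/compound renewed DIV 5, 9. Network-spike spike % (0.05 s peak window), AUC over 4 recordings, DMSO baseline.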

[14] = CCTE_Shafer_MEA_dev_mutual_information_norm: CCTE's Neural Network Formation Assay for Mutual Information Normalization, Shafer Lab (AID 2284091);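 on AC50: mutual information between electrodes summarised as area under curve across four recording days; potency is for a decrease in mutual information relative to DMSO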
Outline: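 Developing rat cortical networks on 16-electrode MEA wells are treated throughout formation (DIV 0–12). Shared electrode information is recorded four times, converted to area-under-curve, and fitted for decreases against DMSO vehicle.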

[15] = CCTE_Shafer_MEA_acute_AB: CCTE's Alamar Blue Assay for Cytotoxicity in the Neural Acute Assay, Shafer Lab (AID 2284069; active means hit-call score of the fitted dose curve at least 0.9, where 1 is the maximum;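 further: active compounds lower the viability signal compared with DMSO wells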)
Outline: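 Metabolic activity in chemically exposed rat cortical neurons (MEA cultures, day 13/15 post-plating) measured via CellTiter Blue resazurin reduction, 544/590 nm fluorescence; fitted relative to DMSO, with signal loss indicating reduced viability.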

[16] = CCTE_Shafer_MEA_acute_LDH: CCTE's Lactate Dehydrogenase Assay for Cytotoxicity in the Neural Acute Assay, Shafer Lab (AID 2284086; active means hit-call score of the fitted dose curve at least 0.9, where 1 is the maximum;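 further: active means LDH release rises above DMSO vehicle level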)
Outline: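 Medium from rat cortical neuron MEA cultures sampled right after the 40 min compound-exposure recording; released LDH measured by absorbance at 490 nm. Analyzed as signal gain relative to DMSO.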

Measured: AC50

CNC(=O)N(C)c1nnc(C(C)(C)C)s1
inactive: [1]

CCNC(=O)NC(=O)C(C#N)=NOC
inactive: [2] | [3] | [4] | [5] | [6] | [7] | [8] | [9] | [10] | [11] | [12] | [13] | [14]

COc1cc(OC)nc(NC(=O)NS(=O)(=O)c2ncccc2OCC(F)(F)F)n1
inactive: [1]

Nc1cnn(-c2ccccc2)c(=O)c1Cl
inactive: [1]

COC(=O)NS(=O)(=O)c1ccc(N)cc1
inactive: [1]

C=C(C)CN(CC)c1c([N+](=O)[O-])cc(C(F)(F)F)cc1[N+](=O)[O-]
inactive: [1] | [6] | [8] | [15]
active: [2] 16.9 µM | [3] 13.3 µM | [4] 16.4 µM | [5] 22.1 µM | [7] 22.2 µM | [9] 23.2 µM | [10] 18.1 µM | [11] 13.1 µM | [12] 14.1 µM | [13] 23.2 µM | [14] 12.8 µM

O=C(Nc1ccccc1-c1ccc(Cl)cc1)c1cccnc1Cl
active: [2] 9.92 µM | [3] 4.18 µM and 3.1 nM | [4] 7.09 µM | [5] 5.35 µM | [7] 2.59 µM | [8] 0.01 µM | [10] 9.92 µM | [11] 1.14 µM | [12] 1.13 µM | [14] 18.3 µM
inactive: [2] | [1] | [3] | [4] | [5] | [6] | [7] | [8] | [9] | [10] | [11] | [12] | [13] | [16] | [14]

CC1(C)C(C(=O)OC(C#N)c2cccc(Oc3ccccc3)c2)C1(C)C (centres undefined)
active: [2] 19 µM | [4] 15.4 µM | [5] 18.5 µM | [8] 2.56 µM | [9] 0.515 µM | [10] 13.5 µM | [12] 10 µM | [13] 4.54 µM | [14] 1.01 µM
inactive: [3] | [6] | [7] | [11]

CC1(C)C(C=C(Cl)Cl)C1C(=O)OC(C#N)c1cccc(Oc2ccccc2)c1 (centres undefined)
active: [2] 9 µM | [3] 3.77 µM | [4] 6.24 µM | [7] 3.49 µM | [9] 2.98 µM | [10] 11.4 µM | [11] 2.2 µM | [12] 6.97 µM | [13] 8.41 µM | [14] 1.43 µM
inactive: [2] | [1] | [3] | [4] | [5] | [6] | [7] | [8] | [9] | [10] | [11] | [12] | [13] | [15] | [16] | [14]

CN/C(=N\[N+](=O)[O-])NCc1cnc(Cl)s1
inactive: [2] | [3] | [4] | [5] | [6] | [7] | [8] | [9] | [10] | [11] | [12] | [13] | [14]

From PubChem BioAssay (EPA / NIEHS)
